A549 tox = kills or reduces viability of A549 cells in Nrf2 counter-screen; A549 ARE-Fluc cells, CellTiter-Fluor viability, 18-24 h; Potency, µM (doses to about 46 µM), usual class: inhibitors; 0.16% of 390,000 active; AID 504648
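Cytotoxicity counterscreen: CellTiter-Fluor fluorescence was measured in A549 ARE_Fluc cells after 18-24 h of compound exposure in a concentration series. The subsequent BugLite luminescent read reports ARE-luciferase activity.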
Mito fusion yeast = blocks mitochondrial division or promotes mitochondrial fusion. Potency, µM (top dose mostly 46.1 µM), actives largely listed as activators. 0.23% of 320,000 active. S. cerevisiae fusion-defective mutant growth rescue, CellTiterGlo 48 h; also: nearly all actives have a fitted effect of over 45% in size
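Growth-rescue viability read-out: after 48 h at the non-permissive 37C in glycerol/ethanol YPEG, yeast mitochondrial fusion mutants are measured by CellTiterGlo luminescence; compounds (23 nl pinned per well) restoring growth score as division inhibitors or fusion activators.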
mIDH1 inhibitor = inhibitors of human mutant IDH1 R132H. IDH1-R132H enzyme, NADPH consumption, diaphorase/resazurin fluorescence. Potency, µM (top dose mostly 76.6 µM), hits mostly inhibitors. 0.093% of 390,000 active. AID 602179; also: nearly all actives have a fitted effect of over 65% in size
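IDH1-R132H (0.5 ug/mL) preincubated 30 min with compound, then NADPH (0.016 mM) and alpha-KG (2 mM) added; 80 min at RT, pH 7.5. Remaining NADPH coupled via diaphorase/resazurin to fluorescence (540/590 nm); concentration-response curves normalized to no-enzyme control.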
rTrxR1 inhibitor = blocks rat thioredoxin reductase 1; Potency, µM (doses to about 114 µM), hits mostly inhibitors; AID 588453; O89049; 1% of 390,000 active; recombinant rTrxR1, NADPH fluorescence consumption, selenite substrate; also: nearly all actives have a fitted effect of over 65% in size
Target sequence (O89049 whole entry, looked up): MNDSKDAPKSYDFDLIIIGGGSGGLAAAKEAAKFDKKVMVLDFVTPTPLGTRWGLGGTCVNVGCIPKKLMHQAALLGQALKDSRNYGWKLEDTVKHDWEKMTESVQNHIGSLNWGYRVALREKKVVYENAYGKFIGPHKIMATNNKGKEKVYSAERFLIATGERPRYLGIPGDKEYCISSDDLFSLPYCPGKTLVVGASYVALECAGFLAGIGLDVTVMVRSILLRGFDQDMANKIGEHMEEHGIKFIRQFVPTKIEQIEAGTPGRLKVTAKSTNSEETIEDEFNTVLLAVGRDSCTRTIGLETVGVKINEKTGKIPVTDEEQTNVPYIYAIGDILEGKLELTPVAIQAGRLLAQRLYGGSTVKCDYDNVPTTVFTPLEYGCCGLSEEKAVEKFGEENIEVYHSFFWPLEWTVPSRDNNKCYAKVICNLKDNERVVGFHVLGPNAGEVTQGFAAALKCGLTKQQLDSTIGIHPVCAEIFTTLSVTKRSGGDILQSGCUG
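Rat TrxR1 (90 nM in the dispensed reagent) was pre-reduced with 400 uM NADPH for 5 min at room temperature, then incubated with compound for 15 min. After 400 uM selenite was added, NADPH fluorescence (Ex 340/Em 450 nm) was followed for 8 min.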
Nrf2 inh = inhibitors of Nrf2 signaling; A549 ARE-Fluc reporter, luciferase luminescence, 18-24 h; Potency, µM (titrated, usually from 46 µM), most hits filed as inhibitors; 2.1% of 360,000 active; also: nearly all actives have a fitted effect of over 60% in size
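Two sequential reads on A549 ARE_Fluc cells exposed to compound for 18-24 h: a CellTiter-Fluor fluorescence read for viability, then a luciferase luminescence read for Nrf2/ARE activity.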
TrxR1 substrate = rat thioredoxin reductase 1 substrate activity. O89049. purified TrxR1 substrate turnover, NADPH consumption readout. Potency, µM (highest dose often 114 µM). 0.01% of 390,000 active. AID 588456; also: nearly all actives have a fitted effect of over 50% in size
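Rat TrxR1, dispensed at 90 nM, was prereduced with 400 uM NADPH (final) for 5 min at ~22 deg C, then incubated with compound 15 min before 400 uM selenite. A first-read NADPH fluorescence drop versus no-compound background flagged substrates.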
Each line names hits and unclear results; the compound was inactive in the other large screens; ! = not confirmed by another sample. Shown are actives, neighbours in structure and some others; about 3.1% of the full set was active somewhere. Calls follow the shape of the dose curve; as a rule, active = well fitted curve in the direction sought with a large enough effect; inconclusive = small, poorly fitted or top-dose-only effect, or another doubt; inactive = no such curve, though single readings can be large; an effect the other way counts as inactive or inconclusive.

COc1ccc(Cl)cc1NC(=O)CSc1cn(CC(=O)N2CCCC2)c2ccccc12	none (no result: Mito fusion yeast)
CC1CN(S(=O)(=O)c2cccc(-c3cn4ccccc4n3)c2)CC(C)O1 (stereo not drawn)	Mito fusion yeast 2.82µM, Nrf2 inh inconclusive
CCN(CC)S(=O)(=O)c1ccc(N2CCCCS2(=O)=O)cc1	none (no result: Mito fusion yeast, Nrf2 inh)
Cc1cc(Cl)ccc1OCCCC(=O)N1CCN(C(=O)c2ccco2)CC1	rTrxR1 inhibitor 28µM, Nrf2 inh inconclusive
Cn1c(=O)c2[nH]c(CCCCCCCc3nc4ccccc4[nH]3)nc2n(C)c1=O	A549 tox inconclusive, Nrf2 inh 16µM (no result: Mito fusion yeast)
Cn1c(=O)c2c(nc(Cl)n2CCOc2ccccc2)n(C)c1=O	Nrf2 inh 25.9µM
CSc1nnc(N2C(=O)C(O)=C(C(=O)c3ccco3)C2c2ccccc2)s1 (stereo not drawn)	rTrxR1 inhibitor inconclusive
CCCCOc1ccc(S(=O)(=O)NNC(=O)c2cc3ccccc3o2)cc1	Mito fusion yeast 11.2µM
CCN(C(=O)C1CCCN(c2ncnc3c2nc2n3CCCCC2)C1)c1cccc(Cl)c1 (stereo not drawn)	mIDH1 inhibitor inconclusive, Nrf2 inh 14.6µM!
CC(=O)Nc1cn(-c2ccccc2)nc1-c1ccccc1	none
CC(=O)NCc1ccc(C(=O)CSc2nnc(-c3ccncc3)n2Cc2ccccc2)o1	rTrxR1 inhibitor 15.8µM
O=S1(=O)N=C(Oc2cccc(-c3ccccc3)c2)c2ccccc21	none (no result: Mito fusion yeast, mIDH1 inhibitor, rTrxR1 inhibitor, TrxR1 substrate)
O=S(=O)(c1ccc2c(c1)OCCO2)N1CCN(S(=O)(=O)c2cccc3cccnc23)CC1	none (no result: Mito fusion yeast, mIDH1 inhibitor, rTrxR1 inhibitor, TrxR1 substrate)
O=C(/C=C/c1ccc(Cl)cc1)Nc1ccc(CN2CCOCC2)cc1	A549 tox inconclusive, Nrf2 inh 21µM
Oc1ccc(CNc2ccc(F)cc2)c2cccnc12	A549 tox inconclusive, rTrxR1 inhibitor 0.631µM, Nrf2 inh 7.31µM
CCCCCCC[N+](CC)(CC)CCCCc1ccc(Cl)cc1	Nrf2 inh 16µM
C=CC[C@@H](Cc1ccc(F)cc1)C(=O)OC[C@H]1CCCN1C(=O)[C@@H](CC=C)CC(=O)N[C@@H](CO)Cc1ccccc1	Nrf2 inh inconclusive (no result: Mito fusion yeast)
Cc1ccc(SCCNC(=O)CN(c2cccc(C)c2C)S(C)(=O)=O)cc1	Nrf2 inh inconclusive (no result: Mito fusion yeast)
Cc1nc([N+](=O)[O-])c(Br)n1CC(=O)c1ccc(Br)cc1	A549 tox 16µM, rTrxR1 inhibitor 11µM, Nrf2 inh 23µM
CCOC(=O)CSc1nc2ccc(NC(=O)CSc3nnnn3Cc3ccccc3)cc2s1	none
COc1ccc(-c2cc(C(=O)Nc3ccc(Cl)cc3Cl)c3ccccc3n2)cc1OC	none
Cc1ccc(CNC(=O)C2CCCN(C(=O)Nc3ccc(F)cc3)C2)cc1 (stereo not drawn)	none
Oc1ccccc1-c1nc(/C=C/c2ccccc2)nn1-c1ccccc1	none
O=C1ON=C(c2ccc([N+](=O)[O-])cc2)/C1=C/c1ccccc1O	rTrxR1 inhibitor 18µM
O=C(CSc1nc2cc(Cl)ccc2s1)NCC1CCCO1 (stereo not drawn)	Nrf2 inh 12µM (no result: Mito fusion yeast)
Cc1ccc(S(=O)(=O)c2nnn3c2nc(NCc2ccc4c(c2)OCO4)c2sccc23)cc1	none (no result: Mito fusion yeast)
CC(NC(=O)Cn1c(NCCO)nc2ccccc21)C1CC2CCC1C2 (stereo not drawn)	none
Cc1ccc(OCc2nc3ccccc3n2CC(C)C)cc1	none (no result: Mito fusion yeast, mIDH1 inhibitor)
CC(=O)NC(c1ccco1)c1ccc2cccnc2c1O (stereo not drawn)	Nrf2 inh 16µM
Cc1cccc(C(=O)NCC(=O)OC(C(=O)Nc2cc(C(F)(F)F)ccc2Cl)c2ccccc2)c1 (stereo not drawn)	none (no result: Mito fusion yeast, mIDH1 inhibitor, rTrxR1 inhibitor, TrxR1 substrate)
COc1ccc(CCNc2ncnc3sc(C)cc23)cc1OC	rTrxR1 inhibitor inconclusive, Nrf2 inh 23µM
CS(=O)(=O)Nc1ccc(C2=NN(S(C)(=O)=O)C(c3ccccc3)C2)cc1 (stereo not drawn)	rTrxR1 inhibitor 79.4µM, Nrf2 inh inconclusive
COc1ccc(-n2c(-c3ccccc3F)nc3c(cnn3-c3ccc(C)cc3)c2=O)cc1	none (no result: Mito fusion yeast)

Assay outcomes deposited in PubChem by National Center for Advancing Translational Sciences (NCATS).
